The list is not random: actives were taken first. Their share in the collection is about 1.3%.
mIDH1 inhibitor = qHTS for Inhibitors of mutant isocitrate dehydrogenase 1 (IDH1): qHTS; Isocitrate dehydrogenase [NADP] cytoplasmic (Homo sapiens), O75874; IDH1-R132H enzyme, NADPH consumption, diaphorase/resazurin fluorescence; Potency, µM (titrated, usually from 76.6 µM), inactives show at the highest dose activity change, negative = inhibition, hits mostly inhibitors; actives 0.093% (n = 390,000); AID 602179, 2012; also: potency is read from the fitted curve at half-maximal effect; % is scaled to controls: 0 for no effect and ±100 for the full control effect; nearly all actives have a fitted effect of over 65% in size
Target sequence (O75874 whole entry R132H, stated change not applied): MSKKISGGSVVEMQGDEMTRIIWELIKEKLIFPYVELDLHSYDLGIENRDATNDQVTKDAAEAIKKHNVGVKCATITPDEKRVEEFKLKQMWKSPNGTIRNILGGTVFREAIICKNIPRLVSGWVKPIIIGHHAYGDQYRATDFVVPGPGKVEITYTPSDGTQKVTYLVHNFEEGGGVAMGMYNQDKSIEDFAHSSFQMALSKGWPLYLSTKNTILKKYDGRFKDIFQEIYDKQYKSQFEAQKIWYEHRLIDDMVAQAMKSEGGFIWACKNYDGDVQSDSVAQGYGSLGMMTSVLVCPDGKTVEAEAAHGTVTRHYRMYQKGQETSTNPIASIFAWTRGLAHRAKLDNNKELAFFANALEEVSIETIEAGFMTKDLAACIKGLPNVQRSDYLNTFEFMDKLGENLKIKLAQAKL
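IDH1-R132H (0.5 ug/mL) preincubated 30 min with compound, then NADPH (0.016 mM) and alpha-KG (2 mM) added; 80 min at RT, pH 7.5. Remaining NADPH coupled via diaphorase/resazurin to fluorescence (540/590 nm); concentration-response curves normalized to no-enzyme control.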
PKM2 act = qHTS Assay for Activators of Human Muscle isoform 2 Pyruvate Kinase | Pyruvate kinase PKM (Homo sapiens), P14618 | purified PKM2, Kinase-Glo ATP luminescence, activation; response scale: 0% is enzyme alone, no compound | Potency, µM (top dose mostly 57.5 µM), without a hit: top-dose activation, usual class: activators | actives 0.34% (n = 260,000) | AID 1631, 2009; also: potency is read from the fitted curve at half-maximal effect; % is scaled to controls: 0 for no effect and ±100 for the full control effect; nearly all actives have a fitted effect of over 55% in size
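Purified hPK-M2 (>95%) run at intermediate activity with 0.1 mM ADP and 0.5 mM PEP in 50 mM imidazole pH 7.2, KCl, MgCl2; 1 h room temperature. ATP formed read by Kinase-Glo luminescence; normalized to uninhibited and no-enzyme controls.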
rTrxR1 inhibitor = qHTS Assay for Inhibitors of Mammalian Selenoprotein Thioredoxin Reductase 1 (TrxR1): qHTS | actives 1% (n = 390,000) | Potency, µM (top dose mostly 114 µM), for the others: at the top dose activity change, negative = inhibition, hits mostly inhibitors | AID 588453, 2011 | recombinant rTrxR1, NADPH fluorescence consumption, selenite substrate | Thioredoxin reductase 1, cytoplasmic (Rattus norvegicus), O89049; also: potency is read from the fitted curve at half-maximal effect; % is scaled to controls: 0 for no effect and ±100 for the full control effect; nearly all actives have a fitted effect of over 65% in size
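Rat TrxR1 (90 nM in the dispensed reagent) was pre-reduced with 400 uM NADPH for 5 min at room temperature, then incubated with compound for 15 min. After 400 uM selenite was added, NADPH fluorescence (Ex 340/Em 450 nm) was followed for 8 min.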
Apoferritin bind = qHTS Assay for Identification of Novel General Anesthetics. AID 485281, 2010. actives 0.074% (n = 350,000). Ferritin light chain (Equus caballus), P02791. apoferritin/1-aminoanthracene competitive binding, fluorescence. Potency, µM (titrated, usually from 77.5 µM), for inactives: at the top dose activity change, negative = displacement, usual class: inhibitors; also: potency is read from the fitted curve at half-maximal effect; % is scaled to controls: 0 for no effect and ±100 for the full control effect; nearly all actives have a fitted effect of over 20% in size
Target sequence (P02791 2-175 limits assumed): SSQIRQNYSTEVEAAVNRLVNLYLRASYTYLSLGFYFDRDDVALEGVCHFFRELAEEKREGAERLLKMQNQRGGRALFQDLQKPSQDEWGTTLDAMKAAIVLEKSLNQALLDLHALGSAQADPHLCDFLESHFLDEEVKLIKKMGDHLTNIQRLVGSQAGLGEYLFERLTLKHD
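Steps: apoferritin (10 uM) was premixed with half-saturated 1-AMA in PBS, compounds were pin-transferred, plates stood 10 min at room temperature, fluorescence was read at 380/535 nm, and curves were fitted with a Hill equation.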
GALK inh = qHTS Assay for Inhibitors of Human Galactokinase (GALK). actives 0.007% (n = 270,000). Purified GALK, Kinase-Glo residual ATP luminescence. Potency, µM (top dose mostly 57.5 µM), inactives show top-dose activity change, negative = inhibition, most hits filed as inhibitors. P51570; also: potency is read from the fitted curve at half-maximal effect; % is scaled to controls: 0 for no effect and ±100 for the full control effect
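ATP-depletion format; final 35 uM ATP, 100 uM D-galactose, 5 nM enzyme; pH 8.0 HEPES/Mg2+ buffer; 60 min RT; luminescence read 10 min after detection reagent.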
TrxR1 substrate = qHTS Assay for Substrates of Mammalian Selenoprotein Thioredoxin Reductase 1 (TrxR1): qHTS | purified TrxR1 substrate turnover, NADPH consumption readout | AID 588456, 2011 | actives 0.01% (n = 390,000) | Thioredoxin reductase 1, cytoplasmic (Rattus norvegicus), O89049 | Potency, µM (top dose mostly 114 µM), without a hit: top-dose activity change, negative = substrate turnover; also: potency is read from the fitted curve at half-maximal effect; % is scaled to controls: 0 for no effect and ±100 for the full control effect; nearly all actives have a fitted effect of over 50% in size
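Rat TrxR1, dispensed at 90 nM, was prereduced with 400 uM NADPH (final) for 5 min at ~22 deg C, then incubated with compound 15 min before 400 uM selenite. A first-read NADPH fluorescence drop versus no-compound background flagged substrates.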
IDH1 autofl = qHTS for Inhibitors of mutant isocitrate dehydrogenase 1 (IDH1): Cherrypicks Autofluorescence Interference; AID 623980, 2012; inhibition of signal, % at 51.2 µM; Resorufin detection reagent fluorescence interference, cell-free; 750 tested, under 10 active; shares compounds with mIDH1 inhibitor;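 also: 0% = wells with normal resorufin and full inhibition = wells lacking resorufin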
WT IDH1 inh = qHTS for Inhibitors of mutant isocitrate dehydrogenase 1 (IDH1): Cherrypicks in WT IDH1 | shares compounds with mIDH1 inhibitor | WT IDH1 enzyme, NADPH diaphorase/resazurin fluorescence | Potency, µM (highest dose often 115 µM), for inactives: at the highest dose activity change, negative = inhibition, hits mostly inhibitors | actives 9% (n = 750) | AID 623995, 2012;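 also: potency is read from the fitted curve at half-maximal effect; 0% = full WT IDH1 enzyme control and full inhibition = no enzyme wells; nearly all actives have a fitted effect of over 55% in size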
Target sequence (O75874 whole entry, looked up): as the sequence (O75874 whole entry R132H, stated change not applied) above, with H132R counted along it
IDH1 R132H conf = qHTS for Inhibitors of mutant isocitrate dehydrogenase 1 (IDH1): Confirmation of Cherrypicks | IDH1 R132H enzyme, NADPH diaphorase/resazurin fluorescence | Potency, µM (highest dose often 76.6 µM), for inactives: at the top dose activity change, negative = inhibition, actives largely listed as inhibitors | actives 83% (n = 750) | AID 624002, 2012 | shares compounds with mIDH1 inhibitor; also: potency is read from the fitted curve at half-maximal effect; nearly all actives have a fitted effect of over 50% in size
Numbers without * were called inactive; ? = inconclusive; · = no result given; [ ] = another dose, or the depositor's remark. Calls follow the shape of the dose curve; as a rule, active = well fitted curve in the direction sought with a large enough effect; inconclusive = small, poorly fitted or top-dose-only effect, or another doubt; inactive = no such curve, though single readings can be large; an effect the other way counts as inactive or inconclusive.

SMILES	mIDH1 inhibitor	PKM2 act	rTrxR1 inhibitor	Apoferritin bind	GALK inh	TrxR1 substrate	IDH1 autofl	WT IDH1 inh	IDH1 R132H conf
O=C(Oc1ccc2ccc(=O)oc2c1)c1ccccc1	9%	1%	18%	-8%	2%	28%	·	·	·
CC(C(=O)Nc1sc2c(c1C(=O)NCc1ccco1)CCCC2)N1C(=O)c2ccccc2C1=O (configuration not stated)	-8%	4%	-5%[57.1 µM]	-11%	1%	-6%[57.1 µM]	·	·	·
Cc1ccc2nc(-c3ccc(C)c(NC(=O)COc4ccc(Br)cc4)c3)oc2c1	·	·	13%	·	·	1%	·	·	·
Cc1ccc(-n2c(O)c(C=Nc3ccccc3-c3n[nH]c(=S)[nH]c3=O)c3ccccc3c2=O)c(C)c1	?	1%	?	-18%	5%	-7%	-5	79µM*	35µM*
N#CC1=C(N)C2=CCCC[C@H]2[C@H](c2cccc(F)c2)C1(C#N)C#N	46µM*	4%	?	5%	0%	-15%	-8	48%	45µM*
c1ccc(-c2cc(-c3nnc4n3N=C(c3ccc5ccccc5c3)CS4)[nH]n2)cc1	12µM*	-13%	7%	-3%	2%	-6%	-1	-10%	7.1µM*
COc1cc(NS(=O)(=O)c2ccc(NC(=S)NC(=O)/C=C/c3ccc(F)cc3)cc2)ncn1	6.6µM*	16%	?	42%	4%	-5%	-8	11µM*	1.4µM*
COc1ccc(N=C2S/C(=C\c3ccc(OC(C)C(=O)O)c(OC)c3)C(=O)N2CCc2c[nH]c3ccccc23)cc1 (configuration not stated)	?	-1%	1%	-7%	?	-4%	-2	?	28µM*
Cc1ccc(NC(=O)CN(C)C(=O)CSc2ncc(C(F)(F)F)cc2Cl)cc1	6%	-4%	5%	?	-3%	1%	·	·	·
Cc1cccc(N2C(=O)C(Cl)=C(N3CCOCC3)C2=O)c1	7%	?	9%[57.1 µM]	?	-3%	6%[2.29 µM]	·	·	·
Cn1c2ccccc2c2ccc3c(c21)C(=O)C=CC3=O	23µM*	·	-71%[57.1 µM]	·	·	15%[11.4 µM]	0	-30%	10µM*
Cc1ccc(S(=O)(=O)CCc2nnc(NC(=O)CCl)s2)cc1C	?	7%	?	-3%	-4%	5%	-1	-6%	32µM*
CCOc1ccccc1C(=O)Nc1nc2c(s1)CC(C)CC2 (configuration not stated)	0%	·	63%	-5%	·	88%	·	·	·
OC[C@@H]1O[C@@H](O)[C@H](O)[C@H](O)[C@@H]1O	·	·	·	0%	·	·	·	·	·
CCCCNc1ncnc2oc(-c3ccco3)c(-c3ccco3)c12	·	·	?	·	·	18%	·	·	·
Nc1ccccc1Nc1ccccc1	2%	3%	-2%	-24%	0%	-2%	·	·	·
COc1ccc(C#Cc2cnc(Cl)c3cncnc23)cc1OC	·	·	-18%	·	·	12%	·	·	·
O=C(/C=C/c1ccco1)Nc1nc(-c2ccccc2)cs1	5%	0%	-11%	-6%	-3%	-9%	·	·	·
COc1ccc(C(=O)N/C(=C\c2ccco2)C(=O)OCc2ccco2)cc1	1%	-2%	-80%	5%	·	-22%[57.1 µM]	·	·	·
COc1ccc(CN(Cc2nc3ccccc3c(=O)[nH]2)C(=O)NC2CCCCC2)cc1	?	2%	10%	-22%	-2%	2%	4	-5%	28µM*
Cc1ccc(N2C(S)=C(C#N)C(=O)NC2c2cccs2)cc1 (configuration not stated)	52µM*	-6%	-15%	-10%	-6%	-5%	4	20%	?
CCOC(=O)c1c(CSC(=N)N)n(C)c2cc(Br)c(OC(C)=O)cc12	?	16µM*	8%[11.4 µM]	-9%	0%	2%[11.4 µM]	-9	2%	14µM*
COc1cccc(CNCCNC(=O)c2nonc2N)c1	7%	0%	14%	8%	-1%	2%	·	·	·
COc1ccc(C(C)=O)cc1COC(=O)c1ccc(OCc2c(C)noc2C)cc1	4%	0%	-12%	-12%	3%	-1%	·	·	·
CCN(C(=O)c1cc2c(=O)[nH]c3ccc(C)cc3c2s1)c1cccc(C)c1	21µM*	5%	-6%	-10%	-4%	11%	-3	10%	22µM*
CCOC(=O)c1oc2cc(OC(C)=O)ccc2c(=O)c1-c1ccc(OC)c(OC)c1	29µM*	-4%	-5%	-16%	-2%	-6%	-3	5%	25µM*
